Bioassay records from PubChem BioAssay.
An excerpt weighted towards active compounds, which were near 7.5% of everything screened.
FLuc modulator – inhibits or activates purified firefly luciferase, miR-21 counter-screen; P08659; AID 588342; purified FLuc, Km substrates, luminescence inhibition; 360,000 tested, 6.9% active; Potency, µM (titrated, usually from 57.5 µM), for the others: at the top dose activity change, negative = inhibition, most hits filed as inhibitors;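 further: plate controls were vehicle for no effect and reference inhibitor for full effect; nearly all actives have a fitted effect of over 55% in size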
Target sequence (P08659 whole entry, looked up): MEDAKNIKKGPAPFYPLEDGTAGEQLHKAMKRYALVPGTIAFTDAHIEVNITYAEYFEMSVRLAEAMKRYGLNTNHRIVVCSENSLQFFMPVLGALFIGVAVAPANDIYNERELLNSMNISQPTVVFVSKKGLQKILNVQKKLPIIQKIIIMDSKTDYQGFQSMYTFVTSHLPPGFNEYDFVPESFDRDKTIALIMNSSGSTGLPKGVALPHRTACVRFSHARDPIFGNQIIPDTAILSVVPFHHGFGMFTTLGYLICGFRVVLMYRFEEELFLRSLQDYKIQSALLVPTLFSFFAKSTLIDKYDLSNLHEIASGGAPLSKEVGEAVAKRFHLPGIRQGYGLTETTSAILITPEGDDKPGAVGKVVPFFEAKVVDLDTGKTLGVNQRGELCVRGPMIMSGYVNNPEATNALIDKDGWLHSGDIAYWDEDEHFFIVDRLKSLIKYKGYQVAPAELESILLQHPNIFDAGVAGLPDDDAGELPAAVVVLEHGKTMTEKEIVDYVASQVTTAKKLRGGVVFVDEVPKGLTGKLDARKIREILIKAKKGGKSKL
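Biochemical qHTS of compounds, final roughly 60 µM downward over six points, against 10 nM purified firefly luciferase using Km concentrations of substrates (10 uM D-luciferin, 10 uM ATP) in Tris acetate pH 7.5 buffer; luminescence output.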
Rab9 prom act – activates the Rab9 promoter; Potency, µM (top dose mostly 9.22 µM), inactives show at the highest dose activation, negative = inhibition, most hits filed as activators; Huh7 Rab9 promoter-luciferase reporter, luminescence, 24 h; AID 485297; 320,000 tested, 2.8% active; further: % of control where 0% means no effect; nearly all actives have a fitted effect of over 60% in size
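Luminescence from Amplite-detected luciferase (10 minutes, ambient) reports Rab9 promoter activation. Before that, stable Rab9-luciferase Huh7 cells (1500/well, reduced-serum OP-MEM I plus 10% FBS) were exposed to compound for 24 hours at 37C.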
KinaseGlo FLuc – counter-screen: inhibitors of Kinase-Glo firefly luciferase; Q27757; Kinase-Glo luciferase, ATP luminescence, 8 min; Potency, µM (highest dose often 38.3 µM), inactives show top-dose activity change, negative = inhibition, usual class: inhibitors; 200,000 tested, 0.28% active; further: on the % scale 0 is the no-effect control and ±100 the full control effect; nearly all actives have a fitted effect of over 60% in size
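Luminescence was the read-out, taken after 8-minute incubation at ambient temperature. Luciferase turned over luciferin with 10 uM ATP in imidazole pH 7.2 buffer containing KCl, MgCl2, Tween 20 and BSA.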
NPC1 prom act – activators of NPC1 promoter. 320,000 tested, 2.4% active. Potency, µM (doses to about 9.22 µM), inactives show at the top dose activation, actives largely listed as activators. Huh7 NPC1 promoter luciferase reporter, 24 h; further: % of control where 0% means no effect; nearly all actives have a fitted effect of over 60% in size
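Huh7 cells stably carrying NPC1 promoter–luciferase, plated in Opti-MEM with 10% FBS for 2 h, were exposed to compound in DMSO for 24 h at 37 °C; luciferase reagent was added for 10 min and luminescence read.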
ELG1 genotox – genotoxicity induction in ELG1-luciferase HEK293T cells; Potency, µM (titrated, usually from 46 µM), inactives show at the top dose activity change, positive = activation, hits mostly activators; HEK293T ELG1-luciferase reporter, luminescence, 16 h; AID 504466; 330,000 tested, 1.3% active; further: % of control where 0% means no effect; nearly all actives have a fitted effect of over 60% in size
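Cells (2,000/well) expressing the ELG1-luciferase fusion are dosed by pin tool and kept 16 hr at 37 °C, 5% CO2. Signal comes from ONE-Glo luciferase reagent after 30 min at room temperature.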
SMN2 splice up – enhancers of SMN2 splice variant expression | HEK293 SMN2-luciferase splicing reporter, luminescence, 30-36 h | Potency, µM (top dose mostly 46.1 µM), inactives show top-dose activity change, positive = activation, actives largely listed as activators | 210,000 tested, 2.8% active | AID 1458; further: % of control where 0% means no effect; nearly all actives have a fitted effect of over 55% in size
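qHTS luciferase splicing reporter: luminescence rises when SMN2 exon 7 is included in transfected HEK293 cells. Compound exposure lasted 30-36 h at 37C, with 4.5 mM final sodium butyrate as control, followed by a ONE-Glo read.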
* = called active by the depositor; ? = inconclusive; / = no result shown; ! = not confirmed by another sample; [ ] = dose if it differs, or a comment. The call rests on the fitted dose curve; in most records, active means well fitted curve in the direction sought with a large enough effect; inconclusive means small, poorly fitted or top-dose-only effect, or another doubt; inactive means no such curve, though single readings can be large; an effect the other way counts as inactive or inconclusive. Potency means the concentration at half of the fitted maximal effect.

SMILES	FLuc modulator	Rab9 prom act	KinaseGlo FLuc	NPC1 prom act	ELG1 genotox	SMN2 splice up
COc1ccccc1C(=O)Nc1ccc2oc(-c3cccc4c(Br)cccc34)nc2c1	?	/	/	/	/	1.2%
O=S(=O)(c1ccc(-c2cn3ccccc3n2)cc1)N1CCOCC1	?	2.1%	-2.6%	2.6%	10.7%	-43.0%
Cc1cc(C(=O)CN2C(=O)C(=O)N(Cc3ccccc3)C2=O)c(C)n1Cc1ccccc1	/	/	/	/	1.1%	/
O=C(CSCn1nnc2c(=O)[nH]c(Cc3ccc(F)cc3)nc21)Nc1cccc(C(F)(F)F)c1	-5.8%	/	/	/	/	-0.7%
c1csc(CNc2ccc3c(c2)OCCO3)c1	26.9µM*	13.9%	2.0%	9.1%	8.2µM*	-10.9%
CCCCn1c(SCC(=O)c2ccccc2)nc2sc3c(c2c1=O)CCCC3	6.6%	/	/	/	/	-8.4%
Cc1ccnc(Nc2nc(-c3c(C)nc4sccn34)cs2)c1	8.49µM*	-3.7%	18.5%	11.2%	-6.0%	-70.9%
Cc1ccc2nc(Cl)c3cc(C(=O)NC4CCCCC4)sc3c2c1	-4.3%	/	/	/	/	5.6%
N=c1oc2ccccc2cc1C(=O)Nc1ccccc1	0.757µM*	1.26µM*	/	0.501µM*	0.82µM*	/
COc1cc(CCC(C)=O)ccc1OC(=O)c1c(F)cccc1Cl	12µM*	2.51µM*	/	?	?	/
Cc1ccc(-c2nn3c(-c4ccc(C)cc4)nnc3c3ccccc23)cc1	0.4%	/	/	/	/	-1.3%
Cc1ccc(-n2nnnc2CNC(=O)c2ccc(F)cc2)cc1C	-1.7%	/	/	/	/	/
COc1cccc(C(=O)COC(=O)c2cccs2)c1	0.477µM*	5.2%	/	?	?	/
COc1ccc(NC(=O)CSc2nc3ccccc3n2CC(=O)N(C)C2CCCCC2)cc1	-15.9%	/	/	/	/	/
CC1CCc2c(sc(NC(=O)c3cccs3)c2C(=O)O)C1 (stereo not drawn)	6.75µM*	25.8%[1.84 µM]	/	18.9%	-5.0%	/
Cc1ccc(C)c(NC(c2ccccc2)c2nnc(-c3ccccc3F)o2)c1 (stereo not drawn)	15.1µM*	/	/	/	/	23.1%
COC(=O)c1sc2c(c1C)c(=O)n(-c1ccccc1)c(=O)n2CC(=O)Nc1cccc(C)c1	3.0%	/	/	/	/	/
CCN(c1ccccc1)c1ncnc2c1cnn2-c1ccccc1	19µM*	?	1.2%	?	20.6µM*	-59.0%
Cc1c(CC(=O)O)c(=O)oc2cc(OCc3ccc(Br)cc3)ccc12	10.7µM*	15.3%	/	2.6%	13.4%	/
CC1Cc2cc(/C=C3/SC(N4CCC(C(N)=O)CC4)=NC3=O)ccc2O1 (stereo not drawn)	?	-1.4%	/	-6.4%	4.6%	/
CCN1CCN(Cc2ccc(NC(=O)c3cc(NC(=O)c4cnn(-c5ccccc5)c4N)cc(OC)c3)cc2C(F)(F)F)CC1	16.9µM*	0.1%	/	-0.7%	-4.7%	/
COc1ccccc1N=Nc1nc(-c2ccccc2)c(-c2ccccc2)[nH]1	12µM*	0.1%	-3.4%	-2.9%	-6.9%	0.3%
CCOC(=O)c1c(NC(=O)Nc2ccc(Cl)cc2)sc(C)c1C	5.1%	-4.3%	0.0%	-4.8%	5.0%	-5.1%
C/C=C\C(=O)Nc1cccc(C2=NOC3(C2)C[C@H](C(N)=O)N(C(=O)/C=C/CC)C3)c1 (stereo partly drawn)	0.5%	-1.9%	/	-4.1%	3.9%	/
COc1ccc(-c2cn3nc(SCC(=O)Nc4cc(C)cc(C)c4)ccc3n2)cc1	3.79µM*	/	/	/	/	/
SMILES	FLuc modulator	Rab9 prom act	KinaseGlo FLuc	NPC1 prom act	ELG1 genotox	SMN2 splice up
O=C(/C=C/c1cn(CC(O)CN2CCCCCC2)c2ccccc12)c1ccccc1 (stereo not drawn)	0.0%	/	/	/	/	-1.4%
Cc1nc(N)sc1-c1csc(Nc2cccc(C(=O)O)c2)n1	7.57µM*	15.4%	/	16.9%	-7.0%	/
CCc1cccc(C)c1NC(=O)c1ccc2c(c1)CCN2S(=O)(=O)c1ccc(Cl)cc1	-2.1%	/	/	/	/	-10.3%
Cc1cc(=O)[nH]c2c(C)cc(S(=O)(=O)N3CCCCC3)cc12	0.0%	-9.8%	/	-9.6%	16.4µM*	/
Cc1ccc(Sc2ccc(N3CCCC(C(=O)Nc4ccc(F)cc4F)C3)nn2)cc1 (stereo not drawn)	-0.9%	/	/	/	/	-3.2%
CCCc1nc2oc3ccccc3c(=O)c2c(=O)n1-c1ccc(C)cc1	-27.6%	?	/	16.7%	?	/
COc1ccc(C2CC(=O)c3c([nH]c(C(=O)OC4CCCCCC4)c3C)C2)cc1 (stereo not drawn)	2.0%	/	/	/	/	-16.7%
Cc1cccc2c1cnn2C(=O)Nc1ccc(Br)cc1F	?	?	/	0.282µM*	4.7%	/
Cc1ccc(CSC2=Nc3ccccc3C3=NC(CCC(=O)NCc4cccs4)C(=O)N23)c(C)c1 (stereo not drawn)	-3.0%	/	/	/	/	/
O=C(COc1ccccc1C(=O)Nc1ccccc1)NCCc1ccccc1	-2.4%	5.4%	3.1%	-4.5%	-1.8%	6.0%
CSc1ncc(Cl)c(C(=O)Nc2ccc(S(=O)(=O)Nc3nccc(C)n3)cc2)n1	10.7µM*!	1.41µM*	/	1.78µM*	6.51µM*	14.5%
Cc1nc(Nc2ccc3c(c2)OCO3)c2oc3ccccc3c2n1	30.1µM*	3.9%	-8.4%	16.3%	1.8%	-13.7%
CCc1ccc(/C=C2\Oc3c(ccc(O)c3CN3CCN(C)CC3)C2=O)cc1	12µM*	-0.1%	/	?	8.5%	/
CCN(Cc1ccccc1)S(=O)(=O)c1ccc(-c2coc(C)n2)cc1	-18.5%	/	/	/	/	/
Cc1ccc(-c2cc(C(=O)N/N=C/c3c(C)nn(C)c3C)c3ccccc3n2)c(C)c1	?	7.1%	16.9%	0.4%	4.6%	-1.9%
O=C(CCc1nnc(Cc2c[nH]c3ccccc23)o1)NC1CCCC1	3.5%	-3.0%	3.3%	-7.8%	-0.5%	/
O=C(NCCc1cccc(Cl)c1)c1cccs1	15.1µM*	1.78µM*	-2.7%	2.24µM*	?	15.8µM*
Cc1cc(C)n(CCOC(=O)c2sc3ccccc3c2Cl)n1	8.49µM*	3.2%	-3.0%	-1.5%	11.3%	-11.5%
COC(=O)C(C)NC(=O)c1ccc(C(C)(C)C)cc1 (stereo not drawn)	19µM*	21.9%	-3.5%	21.3%	16.6%	?
Cc1ccc(-c2nnc(NC(=O)c3c(F)cccc3Cl)s2)cc1	-11.3%	9.8%	/	12.4%	7.1%	/
COc1ccc(C(=O)/C=C/c2cc(OC)c(O)c(OC)c2)c(F)c1	19µM*	-17.0%	0.0%	-0.3%	-2.5%	/
COc1ccc(CNc2ncnc3c2cnn3-c2ccc(C)c(C)c2)cc1	-7.2%	/	/	/	/	/
CN(Cc1ccccc1)C(=O)c1cccc(NC(=O)c2nsc3ccccc23)c1	9.53µM*	/	/	/	/	/
CC1(C)CN=C(N(C(=O)Nc2ccccc2)c2ccccc2F)S1	-4.4%	-1.5%	/	-2.6%	4.7%	/
CC1CCc2nc(/C(C#N)=C/c3ccncc3)sc2C1 (stereo not drawn)	9.53µM*	3.16µM*	0.9%	2.82µM*	?	17.8µM*
CC1(C)Cc2nc3sc4c(SCC(=O)NCc5ccco5)ncnc4c3cc2CO1	5.36µM*	?	-2.7%	-2.4%	2.06µM*	?
COc1cccc(-c2cncnc2NCc2ccccc2)c1	/	/	0.5%	/	/	-40.8%
